From publication PMC5540273 (PLoS ONE, 2017)

These compounds were tested on FLT3-autoinhibited. Details: concentration: 1 μM,replicates: in singlicate; n = 1.
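Note: KINOMEscan kinase panel screen.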

Row | SMILES | %Inh [%]
1 | O=C(Nc1cccc(C(F)(F)F)c1)c1cccc(Oc2ccc3nccn3n2)c1 | 17
2 | CCCC(=O)Nc1n[nH]c2ncccc12 [SB-601436] | 0
3 | C[C@@H]1CNc2c(sc3ccc4nc(-c5ccc(O)cc5)ccc4c23)C(=O)N1 | 6
4 | COC(=O)c1cccc(NC(=O)NC2CCN(c3ccnc(NCc4ccc(F)cc4)n3)CC2)c1 [GSK1379860] | 24
5 | CC(=O)Nc1ccc(-c2cc3ncnc(SCC(=O)O)c3s2)cc1 | 33
6 | NC(=O)c1ccc(-c2cc3ncnc(SCC(=O)O)c3s2)cc1 | 2
7 | C[C@@H]1CCN(C(=O)N2CCCC2)C[C@@H]1N(C)c1ncnc2[nH]ccc12 | 18
8 | CCn1c(-c2nonc2N)nc2cncc(Br)c21 [SB-738004] | 53
9 | Cc1ccc(CC(=O)N2CCc3cc(-c4cn(C)c5ncnc(N)c45)ccc32)cc1 [GSK2634758] | 0
10 | Nc1nccc(-c2ccc3c(N)n[nH]c3c2)n1 [GSK1034945] | 2
11 | COc1cccc(C2=C(Nc3cccc(Cl)c3)C(=O)NC2=O)c1 [SB-341556] | 4
12 | Cc1n[nH]c2cc(Nc3ccnc(Nc4cccc(CN5CCOCC5)c4)n3)ccc12 [GW682569] | 18
13 | Cl.Cl.NC[C@H](CC1CCCCC1)NC(=O)c1ccc(-c2ccnc3[nH]ccc23)s1 [GSK1581428] | 26
14 | COc1cc2c(Nc3ccc(NC(=O)c4ccccc4)cc3)ncnc2cc1OCCCN1CCOCC1 [GSK301329] | 0
15 | C[C@@H](Oc1cc(-n2cnc3ccc(-c4ccncc4)cc32)sc1C(N)=O)c1ccccc1Cl [GSK483724] | 6
16 | NC(=O)Nc1sc(-c2ccc(F)cc2)cc1C(N)=O [GW789449] | 5
17 | CN(c1ccc2c(c1)nc(NCc1ccc(F)cc1)n2C)c1ccnc(Nc2ccc(CS(C)(=O)=O)cc2)n1.Cl [GW813244] | 1
18 | c1ccc(Oc2ccc(Nc3ccnc4ccc(-c5ccccn5)cc34)cc2)cc1 [GW407034] | 0
19 | CS(=O)c1ccc(-c2coc3ccc(-c4n[nH]c(=O)o4)cc23)cc1 (stereo not shown) | 0
20 | CCN1CCN(CCCC(=O)Nc2n[nH]c3nc(-c4ccc(O)cc4)c(Br)cc23)CC1 [SB-731579] | 0
21 | CC(=O)c1c(-c2ccncc2)[nH]c(-c2ccncc2)c1C [GW493036] | 0
22 | CSc1nccc(-c2c(-c3ccc(F)cc3)ncn2CCCN2CCOCC2)n1.Cl [SB-217146] | 0
23 | CN1CCN(CCNc2nc3cc(Oc4ccc(NC(=O)Nc5cc(C(F)(F)F)ccc5F)cc4)ccc3[nH]2)CC1.Cl.Cl [GW768504] | 0
24 | C[C@@H](Oc1cc(-n2cnc3cc(-c4ccncc4)ccc32)sc1C(N)=O)c1ccccc1Cl [GSK479719] | 24
25 | O=C(Nc1cccc(Oc2ccc3nccn3n2)c1)Nc1cccc(C(F)(F)F)c1 | 0
